We go through six sequences from PMC11006913.

Holding throughout (assay): PBM; 200 nM protein, PBS
Holding throughout (settings): dsDNA, one strand shown

Assay [1] has as its target HESX1 (Homo sapiens, UniProt Q9UBX0 95-180, R165K).
The target of assay [2] is HOXA7 (Homo sapiens, UniProt P31268 116-202).
The target of assay [3] is HESX1 (Homo sapiens, UniProt Q9UBX0 95-180).
In assay [4] the target is HOXA2 (Homo sapiens, UniProt O43364 129-215, R185T).
Assay [5] concerns the target ALX1 (Homo sapiens, UniProt Q15699 118-204, L144V).
The target of assay [6] is HOXA2 (Homo sapiens, UniProt O43364 129-215, R185K).
Chain of HOXA2 (Homo sapiens, UniProt O43364 129-215, R185K) (O43364 129-215 R185K): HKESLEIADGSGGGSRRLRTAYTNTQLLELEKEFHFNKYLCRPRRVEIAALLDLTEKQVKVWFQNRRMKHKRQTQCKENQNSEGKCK
Assay [7] addresses ALX1 (Homo sapiens, UniProt Q15699 118-204, L144R).
For assay [8], the target named is HESX1 (Homo sapiens, UniProt Q9UBX0 95-180, P111T).
Chain of HESX1 (Homo sapiens, UniProt Q9UBX0 95-180, P111T) (Q9UBX0 95-180 P111T): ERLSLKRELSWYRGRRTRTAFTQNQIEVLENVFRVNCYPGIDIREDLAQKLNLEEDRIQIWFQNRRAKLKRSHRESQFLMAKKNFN
The target in assay [9] is HESX1 (Homo sapiens, UniProt Q9UBX0 95-180, F115L).
Chain of HESX1 (Homo sapiens, UniProt Q9UBX0 95-180, F115L) (Q9UBX0 95-180 F115L): as the sequence (Q9UBX0 95-180 P111T) above, with T17P, F21L counted along it
Assay [10] deals with HOXA2 (Homo sapiens, UniProt O43364 129-215, Y150S).
Chain of HOXA2 (Homo sapiens, UniProt O43364 129-215, Y150S) (O43364 129-215 Y150S): as the sequence (O43364 129-215 R185K) above, with Y22S, K57R counted along it
For assay [11], the target named is HOXA7 (Homo sapiens, UniProt P31268 116-202, W177C).
Chain of HOXA7 (Homo sapiens, UniProt P31268 116-202, W177C) (P31268 116-202 W177C): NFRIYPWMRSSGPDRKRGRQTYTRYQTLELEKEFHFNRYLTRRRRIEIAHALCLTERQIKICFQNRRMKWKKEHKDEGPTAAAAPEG
Assay [12] addresses ALX1 (Homo sapiens, UniProt Q15699 118-204).
The target of assay [13] is HOXA2 (Homo sapiens, UniProt O43364 129-215).
Chain of HOXA2 (Homo sapiens, UniProt O43364 129-215) (O43364 129-215): as the sequence (O43364 129-215 R185K) above, with K57R counted along it
The target of assay [14] is HOXA4 (Homo sapiens, UniProt Q00056 201-287, W262R).
Chain of HOXA4 (Homo sapiens, UniProt Q00056 201-287, W262R) (Q00056 201-287 W262R): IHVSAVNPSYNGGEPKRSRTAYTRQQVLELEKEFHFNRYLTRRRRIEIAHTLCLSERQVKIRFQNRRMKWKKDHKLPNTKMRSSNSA
Assay [15] addresses HOXA4 (Homo sapiens, UniProt Q00056 201-287, R217L).
The target in assay [16] is HOXA4 (Homo sapiens, UniProt Q00056 201-287).
Chain of HOXA4 (Homo sapiens, UniProt Q00056 201-287) (Q00056 201-287): as the sequence (Q00056 201-287 W262R) above, with R62W counted along it
Assay [17] concerns the target HESX1 (Homo sapiens, UniProt Q9UBX0 95-180, R109Q).
Assay [18] addresses HOXA4 (Homo sapiens, UniProt Q00056 201-287, W262F).
The target of assay [19] is CRX (Homo sapiens, UniProt O43186 26-111).
Chain of CRX (Homo sapiens, UniProt O43186 26-111) (O43186 26-111): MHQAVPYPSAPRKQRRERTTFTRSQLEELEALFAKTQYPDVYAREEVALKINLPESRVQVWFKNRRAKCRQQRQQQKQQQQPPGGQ
For assay [20], the target named is T1, PAX4 (Homo sapiens, UniProt O43316 9-242, R200K).
T1 sequence: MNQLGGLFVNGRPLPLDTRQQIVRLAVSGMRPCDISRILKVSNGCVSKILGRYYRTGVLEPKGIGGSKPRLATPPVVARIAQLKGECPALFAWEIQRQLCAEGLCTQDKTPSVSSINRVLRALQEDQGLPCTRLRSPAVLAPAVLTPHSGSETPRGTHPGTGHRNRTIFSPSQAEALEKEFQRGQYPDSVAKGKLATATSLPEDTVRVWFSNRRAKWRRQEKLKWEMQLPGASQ

Assay [21] deals with T2, PAX4 (Homo sapiens, UniProt O43316 9-242).
T2 sequence: T1 sequence with K192R

Assay [22] deals with CRX (Homo sapiens, UniProt O43186 26-111, E42D).
Chain of CRX (Homo sapiens, UniProt O43186 26-111, E42D) (O43186 26-111 E42D): as the sequence (O43186 26-111) above, with E17D counted along it
The target in assay [23] is T3, PAX4 (Homo sapiens, UniProt O43316 9-242, R200Q).
T3 sequence: T1 sequence with K192Q

In assay [24] the target is T4, PAX4 (Homo sapiens, UniProt O43316 9-242, F177V).
T4 sequence: T1 sequence with F169V, K192R

Assay [25] deals with T5, PAX4 (Homo sapiens, UniProt O43316 9-242, F177Y).
T5 sequence: T1 sequence with F169Y, K192R

Assay [26] has as its target T6, PAX4 (Homo sapiens, UniProt O43316 9-242, R227W).
T6 sequence: T1 sequence with K192R, R219W

The target of assay [27] is CRX (Homo sapiens, UniProt O43186 26-111, R41L).
Chain of CRX (Homo sapiens, UniProt O43186 26-111, R41L) (O43186 26-111 R41L): as the sequence (O43186 26-111) above, with R16L counted along it
The target of assay [28] is ALX3 (Homo sapiens, UniProt O95076 139-225, N203Q).
Chain of ALX3 (Homo sapiens, UniProt O95076 139-225, N203Q) (O95076 139-225 N203Q): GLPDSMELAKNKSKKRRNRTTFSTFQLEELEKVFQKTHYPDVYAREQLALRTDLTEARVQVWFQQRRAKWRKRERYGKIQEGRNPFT
The target in assay [29] is ALX3 (Homo sapiens, UniProt O95076 139-225).
Chain of ALX3 (Homo sapiens, UniProt O95076 139-225) (O95076 139-225): as the sequence (O95076 139-225 N203Q) above, with Q65N counted along it
The target of assay [30] is ALX3 (Homo sapiens, UniProt O95076 139-225, L168Q).
Chain of ALX3 (Homo sapiens, UniProt O95076 139-225, L168Q) (O95076 139-225 L168Q): as the sequence (O95076 139-225 N203Q) above, with L30Q, Q65N counted along it
The target of assay [31] is ALX3 (Homo sapiens, UniProt O95076 139-225, L168V).
Chain of ALX3 (Homo sapiens, UniProt O95076 139-225, L168V) (O95076 139-225 L168V): as the sequence (O95076 139-225 N203Q) above, with L30V, Q65N counted along it
Assay [32] addresses ALX3 (Homo sapiens, UniProt O95076 139-225, N203S).
For assay [33], the target named is HOXB6 (Homo sapiens, UniProt P17509 132-218, K202E).
Chain of HOXB6 (Homo sapiens, UniProt P17509 132-218, K202E) (P17509 132-218 K202E): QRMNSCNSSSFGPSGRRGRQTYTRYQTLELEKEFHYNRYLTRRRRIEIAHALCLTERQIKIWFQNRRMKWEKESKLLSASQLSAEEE
Assay [34] addresses MSX2 (Homo sapiens, UniProt P35548 130-214, R199I).
Assay [35] addresses MSX2 (Homo sapiens, UniProt P35548 130-214).
The target in assay [36] is MSX2 (Homo sapiens, UniProt P35548 130-214, F161Y).
Chain of MSX2 (Homo sapiens, UniProt P35548 130-214, F161Y) (P35548 130-214 F161Y): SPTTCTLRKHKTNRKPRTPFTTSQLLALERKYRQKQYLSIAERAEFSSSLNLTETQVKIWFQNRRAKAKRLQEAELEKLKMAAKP
For assay [37], the target named is HOXB6 (Homo sapiens, UniProt P17509 132-218).
Chain of HOXB6 (Homo sapiens, UniProt P17509 132-218) (P17509 132-218): as the sequence (P17509 132-218 K202E) above, with E71K counted along it

Positions count from the first letter of the chain named.

Chain of HESX1 (Homo sapiens, UniProt Q9UBX0 95-180) (Q9UBX0 95-180): as the sequence (Q9UBX0 95-180 P111T) above, with T17P counted along it
Chain of HESX1 (Homo sapiens, UniProt Q9UBX0 95-180, R109Q) (Q9UBX0 95-180 R109Q): as the sequence (Q9UBX0 95-180 P111T) above, with R15Q, T17P counted along it
Chain of HESX1 (Homo sapiens, UniProt Q9UBX0 95-180, R165K) (Q9UBX0 95-180 R165K): as the sequence (Q9UBX0 95-180 P111T) above, with T17P, R71K counted along it
Chain of HOXA7 (Homo sapiens, UniProt P31268 116-202) (P31268 116-202): as the sequence (P31268 116-202 W177C) above, with C62W counted along it
Chain of ALX1 (Homo sapiens, UniProt Q15699 118-204, L144R) (Q15699 118-204 L144R): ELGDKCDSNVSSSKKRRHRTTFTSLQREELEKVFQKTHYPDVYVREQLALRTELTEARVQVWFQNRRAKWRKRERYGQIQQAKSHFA
Chain of ALX1 (Homo sapiens, UniProt Q15699 118-204) (Q15699 118-204): as the sequence (Q15699 118-204 L144R) above, with R27L counted along it
Chain of ALX1 (Homo sapiens, UniProt Q15699 118-204, L144V) (Q15699 118-204 L144V): as the sequence (Q15699 118-204 L144R) above, with R27V counted along it
Chain of MSX2 (Homo sapiens, UniProt P35548 130-214, R199I) (P35548 130-214 R199I): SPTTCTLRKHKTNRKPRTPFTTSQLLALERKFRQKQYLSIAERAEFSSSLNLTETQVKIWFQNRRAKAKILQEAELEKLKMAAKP
Chain of HOXA4 (Homo sapiens, UniProt Q00056 201-287, R217L) (Q00056 201-287 R217L): as the sequence (Q00056 201-287 W262R) above, with R17L, R62W counted along it
Chain of HOXA4 (Homo sapiens, UniProt Q00056 201-287, W262F) (Q00056 201-287 W262F): as the sequence (Q00056 201-287 W262R) above, with R62F counted along it
Chain of ALX3 (Homo sapiens, UniProt O95076 139-225, N203S) (O95076 139-225 N203S): as the sequence (O95076 139-225 N203Q) above, with Q65S counted along it
Chain of MSX2 (Homo sapiens, UniProt P35548 130-214) (P35548 130-214): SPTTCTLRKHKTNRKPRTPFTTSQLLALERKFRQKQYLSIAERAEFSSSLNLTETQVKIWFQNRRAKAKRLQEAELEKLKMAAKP
Chain of HOXA2 (Homo sapiens, UniProt O43364 129-215, R185T) (O43364 129-215 R185T): as the sequence (O43364 129-215 R185K) above, with K57T counted along it

On to CTGCATTA, for which the binding signal is 7.23 upbm affinity estimate (log intensity, higher = more binding, comparable within an allelic series) with HESX1 [1]; 9.13 upbm affinity estimate (log intensity, higher = more binding, comparable within an allelic series) with HOXA7 [2]; 7.34 upbm affinity estimate (log intensity, higher = more binding, comparable within an allelic series) with HESX1 [3]; 9.52 upbm affinity estimate (log intensity, higher = more binding, comparable within an allelic series) with HOXA2 [4]; 8.85 upbm affinity estimate (log intensity, higher = more binding, comparable within an allelic series) with ALX1 [5]; 11.7 upbm affinity estimate (log intensity, higher = more binding, comparable within an allelic series) with HOXA2 [6]. Further, the binding signal with ALX1 [7] was 8.64 upbm affinity estimate (log intensity, higher = more binding, comparable within an allelic series); in the assay with HESX1 [8], 7.12 upbm affinity estimate (log intensity, higher = more binding, comparable within an allelic series); in the assay with HESX1 [9], 6.71 upbm affinity estimate (log intensity, higher = more binding, comparable within an allelic series); in the assay with HOXA2 [10] it was 10.6 upbm affinity estimate (log intensity, higher = more binding, comparable within an allelic series); with HOXA7 [11], 8.56 upbm affinity estimate (log intensity, higher = more binding, comparable within an allelic series); with ALX1 [12], 9.15 upbm affinity estimate (log intensity, higher = more binding, comparable within an allelic series). For the same sequence, the binding signal with HOXA2 [13] is 9.83 upbm affinity estimate (log intensity, higher = more binding, comparable within an allelic series).

In the case of AGGGTCCC, the binding signal with HESX1 [1] is 6.51 upbm affinity estimate (log intensity, higher = more binding, comparable within an allelic series); in the assay with HOXA4 [14] it was 9.9 upbm affinity estimate (log intensity, higher = more binding, comparable within an allelic series); in the assay with HESX1 [3], 6.48 upbm affinity estimate (log intensity, higher = more binding, comparable within an allelic series); in the assay with HOXA4 [15], 9.79 upbm affinity estimate (log intensity, higher = more binding, comparable within an allelic series); with HOXA4 [16] it was 9.74 upbm affinity estimate (log intensity, higher = more binding, comparable within an allelic series); in the assay with HESX1 [17] it was 6.45 upbm affinity estimate (log intensity, higher = more binding, comparable within an allelic series). The binding signal was 6.51 upbm affinity estimate (log intensity, higher = more binding, comparable within an allelic series) with HESX1 [8]; 6.53 upbm affinity estimate (log intensity, higher = more binding, comparable within an allelic series) in the assay with HESX1 [9]; 9.78 upbm affinity estimate (log intensity, higher = more binding, comparable within an allelic series) with HOXA4 [18].

Consider AGAGCGCG, for which the binding signal was 6.51 upbm affinity estimate (log intensity, higher = more binding, comparable within an allelic series) with HESX1 [1]; 8.2 upbm affinity estimate (log intensity, higher = more binding, comparable within an allelic series) with CRX [19]; 9.35 upbm affinity estimate (log intensity, higher = more binding, comparable within an allelic series) with PAX4 [20]; 9.24 upbm affinity estimate (log intensity, higher = more binding, comparable within an allelic series) in the assay with PAX4 [21]; 6.38 upbm affinity estimate (log intensity, higher = more binding, comparable within an allelic series) in the assay with HESX1 [3]; 8.22 upbm affinity estimate (log intensity, higher = more binding, comparable within an allelic series) with CRX [22]. In addition, the binding signal with PAX4 [23] was 9.35 upbm affinity estimate (log intensity, higher = more binding, comparable within an allelic series); in the assay with PAX4 [24] it was 9.32 upbm affinity estimate (log intensity, higher = more binding, comparable within an allelic series); in the assay with PAX4 [25], 9.31 upbm affinity estimate (log intensity, higher = more binding, comparable within an allelic series); in the assay with HESX1 [17], 6.56 upbm affinity estimate (log intensity, higher = more binding, comparable within an allelic series); with HESX1 [8], 6.61 upbm affinity estimate (log intensity, higher = more binding, comparable within an allelic series); with HESX1 [9] it was 6.46 upbm affinity estimate (log intensity, higher = more binding, comparable within an allelic series). Besides, the binding signal in the assay with PAX4 [26] was 9.39 upbm affinity estimate (log intensity, higher = more binding, comparable within an allelic series); with CRX [27] it was 8.22 upbm affinity estimate (log intensity, higher = more binding, comparable within an allelic series).

Turning to CCGAGCCG, the binding signal in the assay with HESX1 [1] is 6.36 upbm affinity estimate (log intensity, higher = more binding, comparable within an allelic series); with HOXA7 [2] it was 8.34 upbm affinity estimate (log intensity, higher = more binding, comparable within an allelic series); in the assay with HESX1 [3], 6.14 upbm affinity estimate (log intensity, higher = more binding, comparable within an allelic series); with ALX1 [5], 6.19 upbm affinity estimate (log intensity, higher = more binding, comparable within an allelic series); with ALX3 [28], 7.62 upbm affinity estimate (log intensity, higher = more binding, comparable within an allelic series); in the assay with ALX1 [7], 6.2 upbm affinity estimate (log intensity, higher = more binding, comparable within an allelic series). In addition, the binding signal was 7.46 upbm affinity estimate (log intensity, higher = more binding, comparable within an allelic series) with ALX3 [29]; 6.38 upbm affinity estimate (log intensity, higher = more binding, comparable within an allelic series) in the assay with HESX1 [17]; 7.56 upbm affinity estimate (log intensity, higher = more binding, comparable within an allelic series) with ALX3 [30]; 6.22 upbm affinity estimate (log intensity, higher = more binding, comparable within an allelic series) in the assay with HESX1 [8]; 7.69 upbm affinity estimate (log intensity, higher = more binding, comparable within an allelic series) with ALX3 [31]; 6.62 upbm affinity estimate (log intensity, higher = more binding, comparable within an allelic series) with HESX1 [9]. Also, the binding signal with HOXA7 [11] is 8.22 upbm affinity estimate (log intensity, higher = more binding, comparable within an allelic series); in the assay with ALX1 [12], 6.32 upbm affinity estimate (log intensity, higher = more binding, comparable within an allelic series); with ALX3 [32], 7.67 upbm affinity estimate (log intensity, higher = more binding, comparable within an allelic series).

Take GCAATTAC: the binding signal with HESX1 [1] was 11.4 upbm affinity estimate (log intensity, higher = more binding, comparable within an allelic series); with HOXA7 [2], 11.2 upbm affinity estimate (log intensity, higher = more binding, comparable within an allelic series); with HOXB6 [33], 9.75 upbm affinity estimate (log intensity, higher = more binding, comparable within an allelic series); with HESX1 [3], 11.5 upbm affinity estimate (log intensity, higher = more binding, comparable within an allelic series); with MSX2 [34], 12.5 upbm affinity estimate (log intensity, higher = more binding, comparable within an allelic series); with MSX2 [35], 13.7 upbm affinity estimate (log intensity, higher = more binding, comparable within an allelic series). The binding signal with HESX1 [17] is 8.2 upbm affinity estimate (log intensity, higher = more binding, comparable within an allelic series); in the assay with HESX1 [8], 9.93 upbm affinity estimate (log intensity, higher = more binding, comparable within an allelic series); in the assay with MSX2 [36], 13.4 upbm affinity estimate (log intensity, higher = more binding, comparable within an allelic series); in the assay with HESX1 [9] it was 7.19 upbm affinity estimate (log intensity, higher = more binding, comparable within an allelic series); in the assay with HOXA7 [11] it was 8.74 upbm affinity estimate (log intensity, higher = more binding, comparable within an allelic series); in the assay with HOXB6 [37], 11.7 upbm affinity estimate (log intensity, higher = more binding, comparable within an allelic series).

In the case of AGCTGCCT, the binding signal with HESX1 [1] is 6.48 upbm affinity estimate (log intensity, higher = more binding, comparable within an allelic series); with HOXA7 [2], 8.26 upbm affinity estimate (log intensity, higher = more binding, comparable within an allelic series); with HESX1 [3], 6.48 upbm affinity estimate (log intensity, higher = more binding, comparable within an allelic series); with HESX1 [17], 6.53 upbm affinity estimate (log intensity, higher = more binding, comparable within an allelic series); in the assay with HESX1 [8], 6.48 upbm affinity estimate (log intensity, higher = more binding, comparable within an allelic series); in the assay with HESX1 [9] it was 6.43 upbm affinity estimate (log intensity, higher = more binding, comparable within an allelic series). The binding signal with HOXA7 [11] is 8.25 upbm affinity estimate (log intensity, higher = more binding, comparable within an allelic series).
